Results filed as inconclusive are left out. Calls of active or inactive are those of the source. Calls follow the shape of the dose curve; as a rule, active = well fitted cell-killing curve with a large enough effect; inconclusive = small, poorly fitted or top-dose-only effect; inactive = no such curve, though single readings can be large or run the other way.
Assay: qHTS of pediatric cancer cell lines to identify multiple opportunities for drug repurposing: Primary screen for SK-N-SH cells (AID 1347098); also: nearly all actives have a fitted effect of over 65% in size
Conditions: SK-N-SH viability, CellTiter-Glo luminescence, 48 h; series mostly up to 57 µM
Text: Drug repurposing or repositioning has been offered as a strategy for drug development in oncology programs. This approach has special potential for childhood cancers and other rare or orphan diseases, where the expected return on new drug development has been a disincentive to pharmaceuticals.
In this project we exploit the poly-pharmacology of drugs to discover new indications via phenotypic screening of a panel of 19 well-characterized cell lines derived from solid tumors seen in children and adolescents. The goal is to identify approved drugs with previously unrecognized anticancer properties that has the potential to reveal new mechanisms and biological processes involved in carcinogenesis or drug resistance. We employed a titration-based paradigm (quantitative high-throughput screening or qHTS), where all compounds were tested at multiple concentrations for their effect on cell viability. Concentration-response curves (CRCs) were derived directly from the primary screen, and both potency and efficacy values were used to identify compounds with robust bioactivity profiles. We screened the NIH Chemical Genomics Center (NCGC) Pharmaceutical Collection (NPC) and Mechanism Interrogation Plate (MIPE) small molecule collections of approved and investigational compounds against these cell lines; and measured metabolically active cells after 48 hours of compound treatment as a proxy for cell viability.
Assay Submitter: Nathalia J. Martinez, National Center for Advancing Translational Sciences, National Institutes of Health, Rockville, MD, USA; email: natalia.martinez@nih.gov
[1] Shen, M et al. Quantitative high-throughput phenotypic screening of pediatric cancer cell lines identifies multiple opportunities for drug repurposing. Oncotarget 2017 Dec 19;9(4):4758-4772. PMID 29435139.
The cells were obtained from University of North Carolina (UNC), Pediatric Preclinical Testing Program (PPT), and Coriell Institute (CI).
qHTS cell viability assay:
Cells were assayed in growth media at a density of 500-1,000 cells/well. Five microliters of cells were dispensed into 1,536-well, white, solid-bottom, TC-treated plates (Greiner Bio One) using a multidrop dispenser and incubated at 37 degrees C, 5% CO2, under a humidified atmosphere for 5 hours. Twenty-three nanoliters of compounds and controls (neutral control DMSO or positive control bortezomib at final concentration of 2.3 µM) were subsequently transferred by Kalypsys pintool. For primary screens, the MIPE collection was tested at 11-point dilutions (final concentrations range from 0.78 nM to 46 µM) and the NPC collection at 8-point dilutions (final concentrations range from 0.59 nM to 46 µM). Compounds tested in follow-up screens were assayed at 11-point dilutions. Cells were incubated for 48 hours, followed by addition of 3 µL of CellTiter-Glo (Promega). After a 15 min incubation at room temperature, samples were analyzed for luminescence intensity using a ViewLux High-throughput CCD imager equipped with clear filters.

Row | Structure (SMILES) | outcome
1 | CC(C)(C)NCC(O)COc1cccc2c1CCC(=O)N2 (stereo not given) | inactive
2 | C/C=C/C(=O)N(CC)c1ccccc1C | inactive
3 | OCC(O)CS (stereo not given) | inactive
4 | Cc1cccc(C)c1NC(=O)CC12CCCN1CCC2 | inactive
5 | COC(=O)c1ccc(O)cc1 | inactive
6 | CCCOC(=O)c1ccc(N)cc1 | inactive
7 | CO[C@@]1(NC(=O)C(C(=O)O)c2ccc(O)cc2)C(=O)N2C(C(=O)O)=C(CSc3nnnn3C)CO[C@@H]21 (stereo not given in full) | inactive
8 | CC[N+](C)(CC)CCOC(=O)C1c2ccccc2Oc2ccccc21 | inactive
9 | CCCCCCCC(=O)OCC(O)CO (stereo not given) | inactive
10 | CCN1CC(CCN2CCOCC2)C(c2ccccc2)(c2ccccc2)C1=O (stereo not given) | inactive
11 | CC1(C)S[C@@H]2[C@H](N=CN3CCCCCC3)C(=O)N2[C@H]1C(=O)O | inactive
12 | CC(=O)SC[C@@H](Cc1ccccc1)C(=O)NCC(=O)OCc1ccccc1 | inactive
13 | CN(C(=O)c1c(O)c2ccccc2n(C)c1=O)c1ccccc1 | inactive
14 | Cc1ccsc1C(=CCCN1CCC[C@@H](C(=O)O)C1)c1sccc1C | inactive
15 | Cc1cc(O)cc(C)c1Cl | inactive
16 | C[N+](C)(C)CC[N+]1(C)Cc2c(Cl)c(Cl)c(Cl)c(Cl)c2C1 | inactive
17 | CN1CCN(C(=O)C2CCCCC2)CC1 | inactive
18 | C[C@@H](N)C(=O)O | inactive
19 | NC(=O)NS(=O)(=O)c1ccc(N)cc1 | inactive
20 | CCN(CC)CCc1nc(-c2ccccc2)no1 | inactive

Row | Structure (SMILES) | outcome
21 | CCCCOC(=O)c1ccc(N)cc1 | inactive
22 | C[C@@H]1O[C@@H](OC[C@H]2O[C@@H](Oc3c(-c4ccc(O)c(O)c4)oc4cc(O)cc(O)c4c3=O)[C@H](O)[C@@H](O)[C@@H]2O)[C@H](O)[C@H](O)[C@H]1O | inactive
23 | O=C(O)/C=C/c1ccc(Cn2ccnc2)cc1 | inactive
24 | O=C1CC[C@@H](C(=O)O)N1 | inactive
25 | Cc1ccc(S(=O)(=O)NC(=O)NC2CCCCCCC2)cc1 | inactive
26 | CC(=O)Oc1cccc(C)c1 | inactive
27 | NS(=O)(=O)c1ccc(NC(=O)CCC(=O)O)cc1 | inactive
28 | OC[C@@H](O)[C@@H](O)[C@H](O)[C@H](O)CO | inactive
29 | CC[C@H](C)[C@H](N)C(=O)O | inactive
30 | O=C(c1ccccc1)C(O)c1ccccc1 (stereo not given) | inactive
31 | CC1(C)S[C@@H]2[C@H](NC(=O)C(C(=O)O)c3ccccc3)C(=O)N2[C@H]1C(=O)O (stereo not given in full) | inactive
32 | NC(=O)c1ccc([N+](=O)[O-])cc1Cl | inactive
33 | NCc1ccc(S(N)(=O)=O)cc1 | inactive
34 | CCc1nnc(NS(=O)(=O)c2ccc(N)cc2)s1 | inactive
35 | CC[N+](CC)(CC(=O)Nc1c(C)cccc1C)Cc1ccccc1 | inactive
36 | CC(=O)Nc1ccccc1 | inactive
37 | CCCCCCCCCCCCCCCCC(C(=O)O)C(O)(CC(=O)O)C(=O)O (stereo not given) | inactive
38 | C[C@]1(Cn2ccnn2)[C@H](C(=O)O)N2C(=O)C[C@H]2S1(=O)=O | inactive
39 | CC(C)(C)C(=O)OCOC(=O)[C@@H]1N2C(=O)[C@@H](NC(=O)[C@H](N)c3ccccc3)[C@H]2SC1(C)C | inactive
40 | CCCNC(C)(C)COC(=O)c1ccccc1 | inactive
